Test results from PubChem BioAssay AID1159580 (chemical genetic matrix, 2015).
Several values for one entry are separate records, joined by “and”; a condition that tells them apart may be missing. Equal entries are not always repeated. Among all 5,500 compounds or so, about 2,000 (36%) were called active. Inconclusive results (about 18%) are left out. Rule as the data show it: active = normalized growth mostly below about 0.91 (no sharp cut-off); inconclusive = no clear call, values can overlap the other calls; inactive = mostly above about 0.92. The list shows a part of the results.

Assay: chemical genetic growth profiling, strain panel (AID 1159580);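 also: tested at 20 µM; growth read once vehicle control cultures reached saturation at 30 °C; 1 = growth at the plate median or of vehicle wells; lower values mean less growth of the strain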
Settings: S. cerevisiae deletion strains, growth OD

Measured: normalized growth

CCC(=O)OCC(=O)C1(OC(=O)CC)C(C)CC2C3CCC4=CC(=O)C=CC4(C)C3(Cl)C(O)CC21C (stereo unspecified)
inactive: locus YAL021C, strain ccr4, active compounds read low 0.99 | locus YAL026C, strain drs2, active compounds read low 1 | locus YAL030W, strain snc1, active compounds read low 0.999 | locus YBL061C, strain skt5, active compounds read low 0.98 | locus YBR009C, strain hhf1, active compounds read low 0.996 | locus YBR021W, strain FUR4, active compounds read low 1.04 | locus YBR023C, strain chs3, active compounds read low 0.979 | locus YBR171W, strain sec66, active compounds read low 0.963 | locus YBR229C, strain ROT2, active compounds read low 1.02 | locus YBR231C, strain swc5, active compounds read low 0.972 | locus YBR279W, strain paf1, active compounds read low 0.99 | locus YCL011C, strain gbp2, active compounds read low 1 | locus YCL016C, strain dcc1, active compounds read low 1.01 | locus YCL029C, strain bik1, active compounds read low 0.993 | locus YCL061C, strain MRC1, active compounds read low 0.991 | locus YCL069W, strain vba3, active compounds read low 0.977 | locus YCR088W, strain abp1, active compounds read low 0.993 | locus YDL005C, strain med2, active compounds read low 0.97 | locus YDL035C, strain GPR1, active compounds read low 1.03 | locus YDL040C, strain nat1, active compounds read low 0.973 | locus YDL074C, strain BRE1, active compounds read low 1.03 | locus YDL101C, strain DUN1, active compounds read low 1.01 | locus YDL185W, strain tfp1, active compounds read low 0.998 | locus YDL192W, strain arf1, active compounds read low 0.997 | locus YDR001C, strain nth1, active compounds read low 0.989 | locus YDR069C, strain doa4, active compounds read low 0.959 | locus YDR101C, strain arx1, active compounds read low 0.969 | locus YDR137W, strain rgp1, active compounds read low 0.932 | locus YDR150W, strain NUM1, active compounds read low 1.01 | locus YDR159W, strain sac3, active compounds read low 0.959 | locus YDR162C, strain NBP2, active compounds read low 1.04 | locus YDR195W, strain ref2 0.975 | locus YDR297W, strain sur2, active compounds read low 0.979 | locus YDR318W, strain mcm21, active compounds read low 0.993 | locus YDR334W, strain swr1, active compounds read low 0.991 | locus YDR335W, strain msn5, active compounds read low 0.966 | locus YDR388W, active compounds read low 0.99 | locus YDR392W, strain spt3, active compounds read low 1.03 | locus YDR502C, strain sam2, active compounds read low 0.994 | locus YEL003W, strain gim4, active compounds read low 0.973 | locus YEL037C, strain rad23, active compounds read low 0.975 | locus YEL061C, strain CIN8 (second series), active compounds read low 0.975 | locus YEL061C, strain CIN8, active compounds read low 1.01 | locus YER015W, strain faa2, active compounds read low 0.986 | locus YER016W, strain bim1, active compounds read low 0.996 | locus YER110C, active compounds read low 0.984 | locus YER111C, strain swi4, active compounds read low 0.967 | locus YER155C, strain BEM2 (second series), active compounds read low 0.995 | locus YER155C, strain BEM2, active compounds read low 1.01 | locus YER167W, strain BCK2, active compounds read low 1.02 | locus YFR010W, strain ubp6, active compounds read low 0.957 | locus YGL078C, strain dbp3, active compounds read low 0.99 | locus YGL086W, strain mad1, active compounds read low 0.989 | locus YGL167C, strain pmr1, active compounds read low 0.948 | locus YGL173C, strain kem1, active compounds read low 0.952 | locus YGL227W, strain vid30, active compounds read low 0.983 | locus YGL240W, strain doc1, active compounds read low 0.974 | locus YGL248W, strain PDE1, active compounds read low 1.02 | locus YGL253W, strain hxk2, active compounds read low 0.926 | locus YGR135W, strain pre9, active compounds read low 1 | locus YGR229C, strain SMI1, active compounds read low 1.03 | locus YGR252W, strain gcn5, active compounds read low 1.02 | locus YHR013C, strain ard1, active compounds read low 0.987 | locus YHR027C, strain rpn1, active compounds read low 0.999 | locus YHR030C, strain SLT2, active compounds read low 1.01 and 1.11 | locus YHR079C, strain IRE1 (second series), active compounds read low 0.985 | locus YHR079C, strain IRE1, active compounds read low 1.05 | locus YHR094C, strain hxt1, active compounds read low 0.989 | locus YHR129C, strain ARP1, active compounds read low 1.02 | locus YHR142W, strain chs7, active compounds read low 0.913 | locus YHR200W, strain rpn10, active compounds read low 0.99 | locus YIL066C, strain RNR3, active compounds read low 1.03 | locus YIL073C, strain SPO22, active compounds read low 1.01 | locus YIL125W, strain kgd1, active compounds read low 0.99 | locus YIR030C, strain dcg1, active compounds read low 0.984 | locus YJL092W, strain hpr5, active compounds read low 0.978 | locus YJL095W, strain BCK1 (second series), active compounds read low 0.982 | locus YJL095W, strain BCK1, active compounds read low 1.02 and 1.04 | locus YJL115W, strain asf1, active compounds read low 0.973 | locus YJL129C, strain trk1, active compounds read low 0.922 | locus YJL134W, strain LCB3, active compounds read low 1.01 | locus YJL154C, strain vps35, active compounds read low 0.965 | locus YJL164C, strain tpk1, active compounds read low 1.01 | locus YJL166W, strain qcr8, active compounds read low 0.947 | locus YJL168C, strain set2, active compounds read low 0.991 | locus YJL187C, strain SWE1 (second series), active compounds read low 1
